Only some compounds are listed: those with a hit (about 1.4% of all), similar ones and a draw of the others.
S1P2 antag: blocks the human S1P2 receptor; O95136; cell-based S1P2 antagonist assay, inhibition at 5 uM; inhibition, % at 5 µM; 0.21% of 97,000 active; in the data active = inhibition above about 45%;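 also: CRE beta-lactamase reporter cells expressing human S1P2 stimulated with S1P; 0% = agonist at EC80 alone and 100% = agonist plus reference antagonist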
Target sequence (O95136 whole entry, looked up): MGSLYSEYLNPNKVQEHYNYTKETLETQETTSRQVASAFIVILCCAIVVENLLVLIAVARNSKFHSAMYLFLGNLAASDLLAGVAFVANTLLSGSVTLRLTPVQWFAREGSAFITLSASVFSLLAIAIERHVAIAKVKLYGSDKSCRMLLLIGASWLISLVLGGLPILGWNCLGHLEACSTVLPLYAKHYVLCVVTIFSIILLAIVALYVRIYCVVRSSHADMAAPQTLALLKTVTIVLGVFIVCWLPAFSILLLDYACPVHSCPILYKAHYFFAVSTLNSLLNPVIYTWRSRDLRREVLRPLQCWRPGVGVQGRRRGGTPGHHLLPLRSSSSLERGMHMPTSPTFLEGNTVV
LYP inh 2: inhibitors of human LYP (PTPN22) phosphatase. recombinant LYP catalytic domain, DiFMUP fluorescence. inhibition, % at 2 µM. 0.21% of 96,000 active. AID 640;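 active = inhibition at 2 µM at or above a set limit, the screen mean plus 3 SD, cut at about 24% in these data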;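 also: 0% = DMSO with enzyme and 100% = enzyme fully blocked by orthovanadate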
GALR2 ag: GALR2 (human) receptor agonism; O43603; GALR2-expressing cells, agonist activation read-out; activation, % (concentration not given with the values); 0.48% of 140,000 active; in the data active = activation above about 5%, passing the limit was not always enough;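 also: 0% = vehicle buffer wells and 100% = reference agonist at full effect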
GALR2 blocker: antagonists of human galanin receptor 2 (GALR2) | O43603 | GALR2-expressing cells, antagonist mode | inhibition, % at 4 µM | 0.39% of 140,000 active; in the data active = inhibition above about 27%;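 also: cells stimulated with galanin 1-16 at roughly its EC80; 0% = agonist challenge control and 100% = basal control without agonist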
LYP act: increases human PTPN22 phosphatase activity; activation, % at 2 µM; Q9Y2R2; AID 697; recombinant LYP, DiFMUP fluorescence; 0 = plate median, 100 = signal doubled; 0.11% of 96,000 active;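 active = activation at 2 µM above a set limit, the mean plus 5 SD, cut at about 37% in these data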
S1P2 ag: agonists of human S1P2 receptor. O95136. S1P2-expressing cell line, agonist reporter read-out. activation, % at 4.5 µM. 0.46% of 97,000 active; in the data active = activation above about 16%;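 also: 0% = vehicle low control and 100% = maximal reference agonist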
GALR2 ag confirm: confirmation of human galanin receptor 2 (GALR2) agonists; 10% of 460 active; shares compounds with GALR2 ag; GALR2-expressing cells, agonist activation; activation, % at 5.6 µM; in the data active = activation above about 8.4%;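 also: 0% = buffer-only vehicle wells and 100% = full reference agonist response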
BLA activ ctr: activates beta-lactamase reporter in GALR2 agonist counterscreen | CHO NFAT-bla reporter, beta-lactamase FRET activation | activation, % at 5.6 µM | shares compounds with GALR2 ag | AID 865 | 10% of 460 active;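 active = activation above the screen-wide mean activation plus 3 SD, cut at about 8% in these data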;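 also: 0% = DMSO with PBS wells and 100% = thapsigargin positive control wells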
An asterisk follows results filed as active; . = no result given.

SMILES	S1P2 antag	LYP inh 2	GALR2 ag	GALR2 blocker	LYP act	S1P2 ag	GALR2 ag confirm	BLA activ ctr
CC1CN(Cc2cc(=O)[nH]c(C(C)C)n2)CC(C)O1 (configuration not stated)	0	5	46*	-11	-4	0	-1	0
Cc1ccc(OCc2nc(-c3ccccn3)n[nH]2)cc1	-12	7	73*	-2	-6	-2	-1	-2
CCN1CCN(C(=O)c2ccc(CN(c3ccccc3)S(=O)(=O)c3ccccc3)cc2)CC1	.	.	-1	6	.	.	.	.
O=C(Nc1ccc(Br)cc1)c1ccc(N2C(=O)C3CC=C(Cl)CC3C2=O)cc1 (configuration not stated)	21	-2	12*	9	3	-1	0	-4
N=c1ncn(Cc2ccccc2)c2nc(SCCOc3ccccc3)[nH]c12	.	.	1	-22	.	.	.	.
O=C(NNc1ccc(C2CCCCC2)cc1)C(O)(c1ccccc1)c1cccs1 (configuration not stated)	-9	7	13*	8	-3	-3	-1	-2
C=CCn1c(COc2cc(C)ccc2C(C)C)nnc1SCC(=O)c1c(N)n(C)c(=O)n(C)c1=O	.	.	-2	6	.	.	.	.
c1ccc2c(c1)[nH]c1c(N3CCC4(CC3)OCCO4)ncnc12	10	-4	-1	7	6	-2	.	.
O=C(CCCOc1ccccc1)N1CCN(c2ccccc2)CC1	-26	4	0	-24	-2	1	.	.
Cc1ccc2nc(-c3ccc(NS(=O)(=O)c4ccccc4)cc3)sc2c1	.	.	11*	-8	.	.	0	2
N#Cc1c(N)n(CCc2ccc(F)cc2)c2nc3ccccc3nc12	-30	-2	15*	-19	2	16	4	9.4*
COC(=O)c1cc(NC(=O)CSc2nncn2C)cc(C(=O)OC)c1	5	-1	16*	-5	0	-1	-1	-1
CC(=O)c1ccc2c3c(cccc13)C(=O)N(c1c(C)nn(C)c1C)C2=O	-9	-11	20*	-2	15	-3	-1	-1
CC(C)CCSc1nc2c(c(=O)[nH]c(=O)n2C)n1CCCc1ccccc1	-11	5	-3	2	-6	-2	.	.
CCOC(=O)c1cc2nc(Nc3ccc(OC)cc3)sc2s1	-7	-2	11	3	1	7	3	6
CCN(CC)c1ccc2cc(-c3nc4ccccc4n3C)c(=O)oc2c1	69*	5	10	43*	-6	3	4	4
COc1ccc2c(CC(=O)OCC(=O)NC(=O)c3cccn3C)coc2c1	1	-10	-3	-7	7	-2	.	.
CC(C)NC(=O)c1ccccc1NC(=O)/C=C/c1cccc([N+](=O)[O-])c1	.	.	25*	3	.	.	11*	22*
CNC1=C(N(C(C)=O)c2ccc(Br)cc2)C(=O)c2ccccc2C1=O	.	.	-1	1	.	.	.	.
CC(NC(=O)Nc1ccc(Cl)c(Cl)c1)C(c1ccccc1)N1CCOCC1 (configuration not stated)	.	.	8.7*	-18	.	.	6	25*
CCOC(=O)c1c(C)n(C)c2ccc(OCC(O)CN3C(=O)c4ccccc4S3(=O)=O)cc12 (configuration not stated)	-31	-21	9	-8	17	13	1	1
O=C(Cn1c2ccccc2c(=O)c2ccccc21)Nc1cccc(F)c1	.	.	12*	0	.	.	9.1*	14*
Cc1cc2c(cc1C)C(c1cc(Br)ccc1F)CC(=O)N2 (configuration not stated)	.	.	0	-4	.	.	.	.
CCOC(=O)C(=CNc1cccc(N)n1)C(=O)OCC	-10	-5	0	-22	10	-4	.	.
O=C(CCC(=O)c1ccccc1)NCCc1c[nH]c2ccccc12	.	.	0	3	.	.	.	.
SMILES	S1P2 antag	LYP inh 2	GALR2 ag	GALR2 blocker	LYP act	S1P2 ag	GALR2 ag confirm	BLA activ ctr
CC1(c2ccc3ccccc3c2)NC(=O)N(CC(=O)Nc2cccc(S(=O)(=O)N3CCOCC3)c2)C1=O (configuration not stated)	.	.	-1	-12	.	.	.	.
O=C(Nc1ccc(O)cc1)/C(=C\c1cccs1)NC(=O)c1ccccc1	.	.	8.8*	5	.	.	-1	1
CCOc1cc(C2NC(=O)NC(C)=C2C(=O)OCc2ccccc2)ccc1O (configuration not stated)	-7	11	0	-18	-13	-4	.	.
Cc1ccc(NC(=O)C(=O)NCCOc2ccccc2Cl)cc1	.	.	-2	-3	.	.	.	.
CCOC(=O)COn1c(=O)c(C)[n+]([O-])c2ccccc21	-12	2	31*	-3	-1	-4	0	-3
COc1ccc(-c2nc3ccccn3c2NCc2ccc3c(c2)OCO3)cc1	-14	3	-4	3	-2	-8	.	.
CCc1c(C)nc2ncnn2c1NCCc1ccc(OC)c(OC)c1	7	11	-2	5	-8	-16	.	.
Cc1c(Cl)cccc1NC(=O)CCC(=O)NNC(=O)c1ccco1	11	3	-1	2	2	-4	.	.
COc1ccc(OC)c(CN2CCCC(C(=O)N3CCCCC3)C2)c1 (configuration not stated)	16	-7	72*	3	6	0	0	-2
O=C(O)c1ccccc1C(=O)Nc1ccc(S(=O)(=O)NC2CCCCC2)cc1	.	.	14*	0	.	.	-1	-2
CCN(CC)c1ccc(/C=C(\C#N)C(=O)c2ccc(Br)cc2)cc1	.	.	0	-6	.	.	.	.
CCOC(=O)c1cnn(-c2nc(-c3ccccc3)cs2)c1C(F)(F)F	-1	8	-3	1	-6	-8	.	.
O=C(O)C(Cc1ccccc1)N1Cc2ccccc2C1=O (configuration not stated)	-4	-4	11	-3	6	-5	-1	-3
CCN(CC)c1ncnc2c1[nH]c1ccccc12	-6	2	-3	24	-1	-7	.	.
CC(=O)Nc1c(S(=O)(=O)c2ccccc2)c2nc3ccccc3nc2n1Cc1ccccc1	4	9	10	-7	-7	4	1	6
CCC(=O)NCc1cc(-c2nn(C)c(=O)c3ccccc23)ccc1C	-13	3	-1	-11	-1	0	.	.
Cc1nc(-n2[nH]c3c(c2=O)CCCC3)[nH]c(=O)c1Cc1ccccc1	13	4	9	-1	0	-5	5	29*

High-throughput results: PubChem, several laboratories
